Among the data in PubChem BioAssay (NCI) are growth inhibition values, retold here.

Compounds without any hit were thinned out: in the full panel of roughly 79,000, 15% have a hit. Values without a mark were called inactive. The source made the active and inactive calls. No stated cut-off is given here; in the data, active means growth inhibition above about 70%; inactive means the rest.

The nature of this assay: NCI Yeast Anticancer Drug Screen. Data for the cln2 rad14 strain (AID 165).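 Further: 0% = growth equal to vehicle treated cultures.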 The conditions noted are these: S. cerevisiae cln2 rad14 strain, at 5.0 µM (retest, dose inferred, filed as 0.5), active compounds read high. The method in brief: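 Compounds are applied to the cln2 rad14 yeast strain, and growth is then compared with that of vehicle-treated cultures to give inhibition.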
For the compound `O=[N+]([O-])c1cc[n+]([O-])c2ccccc12`, the growth inhibition is 100% (active).

On to `COc1c[c]([Hg][O]C(C)=O)c(OC)c(NC(=O)CC(C)=O)[c]1[Hg][O]C(C)=O`, for which the growth inhibition was 43%.

As to `CN(C)c1ccc(C2N(Cc3ccc(N(CCCl)CCCl)cc3)CCCN2Cc2ccc(N(CCCl)CCCl)cc2)cc1`, the growth inhibition is -1%.

For `CC(=O)c1ccc(-[n+]2c(C)cc(-c3ccccc3)cc2C)cc1`, the growth inhibition is 3%.

Consider `[O]=[Sb]([OH])([OH])[c]1ccc(NC2OC(CO)C(O)C(O)C2O)cc1` (stereo not given), for which the growth inhibition was 0%.

On to `CCC1CN1P(=O)(Oc1ccccc1)N1CC1CC` (stereo not given), for which the growth inhibition is -11%.

For `CCN(CC)CC(=O)c1cc2ccccc2c2ccccc12`, the growth inhibition was 2%.

For the compound `O=C1CCCC1Cl` (stereo not given), the growth inhibition is -2%.

Consider `N#C[S-].[La+3].c1ccc(-c2ccccn2)nc1.c1ccc(-c2ccccn2)nc1.c1ccc(-c2ccccn2)nc1`, for which the growth inhibition is 33%.

For `O=c1s[se]c2ccccc12`, the growth inhibition was 21%.

`O=C(CCl)Nc1ccc(Cl)cc1`: the growth inhibition was -2%.

As for `O=C1N[C@H]2[C@H](O)[C@H](O)[C@@H](O)[C@H](O)[C@@H]2c2cc3c(c(O)c21)OCO3`, the growth inhibition was 32%.

As to `O=C(Nc1n[c]([Hg][Cl])[c]([Hg][Cl])s1)OCc1ccccc1`, the growth inhibition was 34%.

`CC[C@@]1(O)C[C@H](OC2CC(N(C)C)C(O)C(C)O2)c2c(cc3c(c2O)C(=O)c2c(O)ccc(O)c2C3=O)[C@H]1C(=O)OC` (stereo not given in full): the growth inhibition was 82% (active).

Regarding `CCCCCc1cc(O)c(CCCC)c(O)c1`, the growth inhibition was -47%.

In the case of `NC(=O)/C=C/c1ccc([As]=O)cc1` (stereo not given), the growth inhibition is 9%.

Turning to `O=[N+]([O-])c1cccc(SC(Cl)(Cl)Cl)c1`, the growth inhibition is -11%.

As to `COc1cc(/C=C(/C)[N+](=O)[O-])ccc1O`, the growth inhibition was 19%.

`CCC[CH2][Sn]1([CH2]CCC)[O]CC(CN2CCOCC2)[O]1` (stereo not given): the growth inhibition was 26%.

On to `O=C1CN2CCCCC2CN1` (stereo not given), for which the growth inhibition is -58%.

Take `CCC[CH2][Sn]([CH2]CCC)([O]C(=O)CCC(C)=O)[O]C(=O)CCC(C)=O`: the growth inhibition is 74% (active).

Take `C[CH2][Sn]([F])([CH2]C)[CH2]C`: the growth inhibition is -6%.

For `CN(C)CCBr`, the growth inhibition is -1%.

As for `O=[N+]([O-])c1ccc2c3c(cccc13)CC2`, the growth inhibition was -1%.

With `CC1=CC2CC(C)=C(CC[C@]3(C)CC[C@H]([C@@H](C)C(=O)O)OO3)C(C)(C)C2CC1` (stereo not given in full), the growth inhibition was 41%.

In the case of `ClC(CN1CCCCC1)C(Cl)c1ccccc1` (stereo not given), the growth inhibition is 7%.

On to `CCOC(=O)c1ccc(N=Cc2ccc(N(CCCl)CCCl)cc2C)cc1`, for which the growth inhibition is -8%.

In the case of `CN=C(N)N/N=C(\C)c1ccc2sc3ccc(/C(C)=N/NC(N)=NC)cc3c2c1`, the growth inhibition is 17%.

For `c1cc2n[pH]nc2cn1` (stereo not given), the growth inhibition is 5%.

For `O=[N+]([O-])c1ccc(Br)c([N+](=O)[O-])c1`, the growth inhibition was -6%.

As to `O=C(CBr)NC1CCCCC1`, the growth inhibition is 2%.

For the compound `CC(C)C12C=C3CCC4C(C)(C(=O)O)CCCC4(C)C3(CC1)OO2` (stereo not given), the growth inhibition was -6%.

Regarding `IC(I)=C(I)I`, the growth inhibition is 99% (active).

For the compound `Clc1ccc2c(c1)C(c1ccccc1Cl)=NCC(SCCN1CCOCC1)=N2`, the growth inhibition is 45%.

As to `CCOP(=O)(OCC)/C(C#N)=C/c1ccc(Br)cc1`, the growth inhibition was -20%.

On to `Cc1ccc(C(=O)C2C(c3ccccc3)N2C2CCCCC2)cc1` (stereo not given), for which the growth inhibition is -20%.

`CN(C)c1ncnc2c1ncn2C1OC(CO)C2NP(=O)(N(CCCl)CCCl)OC21` (stereo not given): the growth inhibition was 8%.

Turning to `Nc1nc(N)c(-c2ccc(Cl)c(Cl)c2)c(CCc2ccc(CNC(=O)c3cccc(S(=O)(=O)F)c3)cc2)n1`, the growth inhibition was -10%.

As to `C[CH2][Pb]([CH2]C)([CH2]C)[O]C(=O)COc1ccc(Cl)cc1Cl`, the growth inhibition was 2%.

As for `O=C(OCC(CCl)OC(=O)C(Cl)(Cl)Cl)C(Cl)(Cl)Cl` (stereo not given), the growth inhibition was 2%.
